The supplement of paper PMC10127200
Where a name gives a salt, the structure may show the parent alone.

Key:
Assay in all cases: Euclidean distance of Cell Painting phenotypic profile (signed KS, 77 features) to DMSO centroid (dimensionless distance); 5 or 10 uM (library dependent); higher = stronger phenotypic change vs DMSO (phenoactivity)
Details in all cases: 48 h
[1] = system: 786-O
In short: (§1)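 Harmony extracted 77 features from 20X confocal images (9 fields/well) of stained cells, scoring each as a signed Kolmogorov-Smirnov statistic against same-plate vehicle wells. The cells, five cancer lines and a healthy fibroblast line, had received library compounds for 48 h at 10 or 5 uM depending on library, with 0.1% DMSO final. Phenoactivity is the Euclidean distance from each plate-position-corrected, correlation-weighted, top-dose replicate-averaged profile to the median vehicle profile.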

[2] = system: A549
In short: as §1

[3] = system: DU145
In short: as §1

[4] = system: FB
In short: as §1

[5] = system: HEPG2
In short: as §1

[6] = system: OVCAR4
In short: as §1

SMILES	Euclidean distance [1]	Euclidean distance [2]	Euclidean distance [3]	Euclidean distance [4]	Euclidean distance [5]	Euclidean distance [6]
CC(C)[C@H](C(=O)Nc1ccc(C(=O)NO)cc1)c1ccccc1	3.25	4.55	3.1	4.34	4.16	3.22
N#Cc1ccc(Oc2ccc3c(c2)COB3O)cc1 [Crisaborole (AN2728)]	1.25	1	0.832	0.837	2.52	1.91
CS(=O)(=O)Nc1cc2occ(NC=O)c(=O)c2cc1Oc1ccccc1 [Iguratimod]	0.942	0.587	2.23	1.05	0.878	0.85
Cc1ccc([C@@H]2O[C@H](CO)[C@@H](O)[C@H](O)[C@H]2O)cc1Cc1ccc(-c2ccc(F)cc2)s1 [Canagliflozin]	1.32	1.86	0.716	1.12	0.807	1.77
CC1(C)S[C@@H]2[C@H](NC(=O)[C@H](N)c3ccc(O)cc3)C(=O)N2[C@H]1C(=O)O [Amoxicillin trihydrate]	0.875	1	0.666	0.987	0.529	1.31
CC(NCCc1ccc(O)cc1)C(O)c1ccc(O)cc1 (configuration not stated) [Ritodrine HCl]	1.08	0.752	0.998	1.01	0.393	0.728
O=c1cc(-c2cccc3c2Sc2ccccc2S3)oc(N2CCOCC2)c1	0.999	0.525	0.839	1.33	1.72	1.14
O=C(/C=C\n1cnc(-c2cc(C(F)(F)F)cc(C(F)(F)F)c2)n1)NNc1cnccn1	2.36	3.91	2.72	3.85	2.34	3.83
O=c1ccc2cc3ccoc3cc2o1 [Psoralen]	1.35	0.643	0.873	1.16	1.17	1.04
NC(=O)N/N=C/c1ccc([N+](=O)[O-])o1 [Nitrofural]	1.31	0.907	1.62	1	0.466	1.22
COc1cc(C[C@H]2C(=O)OC[C@@H]2Cc2ccc(OC)c(OC)c2)ccc1O [(-)-Arctigenin]	1.04	1.48	1.36	0.929	2.46	1.29
C1CCN2C[C@@H]3C[C@@H](CN4CCCC[C@@H]34)[C@H]2C1 [(-)-Sparteine Sulfate]	0.93	0.957	0.846	1.03	0.474	1.04
CC(CNC(=O)c1cccnc1)NC(=O)c1cccnc1 (configuration not stated) [Nicaraven]	1.31	0.748	1	1	2.29	1.91
O=C(O)C1(c2ccc(-c3ccc(Cl)c(Cl)c3)c(F)c2)CC1	0.785	1.02	1.42	1.35	1.17	1.72
NC(=O)c1ccc(-c2nc(-c3ccccn3)c(-c3ccc4c(c3)OCO4)[nH]2)cc1	1.59	2.49	1.48	1.91	2.52	2.61
CC(C(=O)O)c1cccc(C(=O)c2ccccc2)c1 (configuration not stated) [Ketoprofen]	1.28	0.765	2.29	0.989	0.77	1.42
Cc1ccc(-c2c(-c3nn(C)c4ncnc(N5CC[C@H](N6CCCCC6)C5)c34)cnn2C)cc1	0.748	0.927	0.814	1.22	0.843	1.27
CONC(=O)Nc1ccc(-c2sc3c(c2CN(C)C)c(=O)n(-c2ccc(OC)nn2)c(=O)n3Cc2c(F)cccc2F)cc1 [Relugolix]	1.06	0.927	1.37	1.4	0.841	1.3
CCOC(N)=O [Urethane]	1.2	0.492	0.675	0.718	0.46	1.46
C[C@@H]1CC(=O)NN=C1c1ccc(NN=C(C#N)C#N)cc1 [Levosimendan]	1.83	0.486	1.3	1.44	0.487	0.625
COC(=O)C1=C(C)NC(C)=C(C(=O)OCCN2CCN(C(c3ccccc3)c3ccccc3)CC2)C1c1cccc([N+](=O)[O-])c1 (configuration not stated) [Manidipine 2HCl]	1.93	2.35	1.3	1.11	1.84	1.95
Cc1cc(C(C)Nc2ccccc2)c2nc(N3CCOCC3)cc(=O)n2c1 (configuration not stated)	1.4	1.16	1.61	1.62	1.29	2.37
O=C(O)c1cc(O)c2c(c1)[C@@H]([C@H]1c3cc(C(=O)O)cc(O)c3C(=O)c3c(O[C@@H]4O[C@H](CO)[C@@H](O)[C@H](O)[C@H]4O)cccc31)c1cccc(O[C@@H]3O[C@H](CO)[C@@H](O)[C@H](O)[C@H]3O)c1C2=O [Sennoside B]	1.31	0.866	0.808	0.988	0.382	0.952
C[C@H]1O[C@@H](n2cc(F)c(=O)[nH]c2=O)[C@H](O)[C@@H]1O [Doxifluridine]	0.747	1.07	0.886	0.864	2.72	1.03

SMILES	Euclidean distance [1]	Euclidean distance [2]	Euclidean distance [3]	Euclidean distance [4]	Euclidean distance [5]	Euclidean distance [6]
Oc1cc(O)c2c(c1)O[C@H](c1ccc(O)c(O)c1)[C@H](O)C2 [(-)Epicatechin]	1.1	0.627	0.705	1.15	0.982	1.04
CC(C)NC[C@@H](C(=O)N1CCN(c2ncnc3c2[C@H](C)C[C@H]3O)CC1)c1ccc(Cl)cc1	2.01	1.92	1.44	2.24	1.1	1.13
COc1ccc2[nH]c([S+]([O-])Cc3ncc(C)c(OC)c3C)nc2c1 (configuration not stated) [Omeprazole Sodium]	1.03	1.11	2.39	0.71	0.957	1.07
C[C@@H](O)[C@H]1C(=O)N2C(C(=O)O)=C(S[C@@H]3CN[C@H](CNS(N)(=O)=O)C3)[C@H](C)[C@H]12 [Doripenem]	0.636	0.801	0.812	1.15	0.434	1.45
CCOCC(O)COc1ccc(NC(=O)CC[S+](C)C)cc1 (configuration not stated) [Suplatast Tosylate]	1.48	1.01	1.47	1.14	0.648	1.13
C[C@H]1COc2c(C3(N)CC3)c(F)cc3c(=O)c(C(=O)O)cn1c23 [Pazufloxacin mesylate]	1	1.18	0.975	0.993	1.28	1.36
CCN(Cc1ccncc1)C(=O)C(CO)c1ccccc1 (configuration not stated) [Tropicamide]	1.11	1.27	1.8	1.01	0.684	1.3
CCS(=O)(=O)CCn1c([N+](=O)[O-])cnc1C [Tinidazole]	0.626	0.68	0.693	0.579	0.533	1.48
COc1ccc(Cl)cc1NC(=O)Nc1cc(C)nc2ccccc12	1.14	1.85	1.06	1.02	0.631	1.47
Cc1c(C(=O)Nc2ccc(N3C[C@@H](C)O[C@@H](C)C3)nc2)cccc1-c1ccc(OC(F)(F)F)cc1 [LDE225 (NVP-LDE225.Erismodegib)]	0.757	1.2	0.747	0.782	1.4	1.38
CCOCCn1c(C2CCN(CCc3ccc(C(C)(C)C(=O)O)cc3)CC2)nc2ccccc21 [Bilastine]	1.25	1.12	1.37	0.933	0.505	0.894
Clc1ccc(C(Cn2ccnc2)OCc2c(Cl)cccc2Cl)c(Cl)c1 (configuration not stated) [Isoconazole nitrate]	1.02	0.91	1.26	0.868	0.714	1.04
NCCCS(=O)(=O)O [Homotaurine]	1.14	1.27	0.97	0.97	0.248	1.36
CC1CS(=O)(=O)CCN1/N=C/c1ccc([N+](=O)[O-])o1 (configuration not stated) [Nifurtimox]	1.55	0.675	1.08	0.936	1.04	1.33
CCC(CC)CC1(C(=O)Nc2ccccc2SC(=O)C(C)C)CCCCC1	1.26	1.07	0.832	1	0.428	0.986
CN1CCN(C2=Nc3cc(Cl)ccc3Nc3ccccc32)CC1 [Clozapine]	1.75	1.56	1.21	0.901	1.03	1.34
CCC[C@H](N[C@@H](C)C(=O)N1[C@H](C(=O)O)C[C@@H]2CCCC[C@@H]21)C(=O)OCC [Perindopril Erbumine]	1.37	0.943	1.24	0.906	1.41	0.854
Cc1cc(C)cc(OCC2CNC(=O)O2)c1 (configuration not stated) [Metaxalone]	0.96	0.856	0.745	0.753	0.417	1.15
COc1ccc(C(=O)CC(=O)c2ccc(C(C)(C)C)cc2)cc1 [Avobenzone]	1.41	0.547	0.714	1.02	0.762	0.989
Cc1nccn1CC1CCc2c(c3ccccc3n2C)C1=O (configuration not stated) [Ondansetron Hydrochloride Dihydrate]	1.23	0.687	0.998	1.01	1.39	1.43
CC(C)CCCCC(=O)N[C@@H](CCN)C(=O)N[C@H](C(=O)N[C@@H](CCN)C(=O)N[C@H]1CCNC(=O)[C@H]([C@@H](C)O)NC(=O)[C@H](CCN)NC(=O)[C@H](CCN)NC(=O)[C@H](CC(C)C)NC(=O)[C@@H](Cc2ccccc2)NC(=O)[C@H](CCN)NC1=O)[C@@H](C)O [Polymyxin B sulphate]	1.64	0.815	1.39	1.53	0.717	0.928
CCC[C@@H]1C[C@@H](C(=O)N[C@@H]([C@H]2O[C@H](SC)[C@H](O)[C@@H](O)[C@H]2O)[C@@H](C)O)N(C)C1 [Lincomycin Hydrochloride Monohydrate]	0.425	0.311	0.923	0.981	0.275	1.41
O=c1ccc2ccc(OCCCCN3CCN(c4cccc5sccc45)CC3)cc2[nH]1 [Brexpiprazole]	1.47	1.82	2.84	1.52	2.28	1.15
